Screening data from PubChem.
TSHR antagonist: Antagonists of the Thyroid Stimulating Hormone Receptor: HTS campaign | Thyrotropin receptor (Homo sapiens), P16473 | TSHR-expressing cells, TSH-stimulated cAMP HTRF, 2 h; active compounds read low | activity change, negative = inhibition, % at 11.5 µM | actives 0.2% (n = 330,000) | AID 504810, 2011;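 active means activity change below a set negative limit, meaning inhibition stronger than a set level, cut at about -70% in these data; inconclusive means activity change between two set negative limits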
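Cell-based HTRF cAMP assay; TSHR cells + compound, TSH EC80 (4nM final), 2 h, 37 deg C. Lysis with anti-cAMP cryptate and cAMP-d2, 30 min RT, read 665/620 nm.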
RORg inh: qHTS for inhibitors of ROR gamma transcriptional activity. Nuclear receptor ROR-gamma (Mus musculus), P51450. Drosophila S2 Gal4-RORgamma UAS-luciferase reporter, 20 h. Potency, µM (series often up to 53.6 µM), usual class: inhibitors. actives 5.4% (n = 310,000). AID 2551, 2010; further: nearly all actives have a fitted effect of over 60% in size
Target sequence (P51450 whole entry, looked up, the tested form may be a part): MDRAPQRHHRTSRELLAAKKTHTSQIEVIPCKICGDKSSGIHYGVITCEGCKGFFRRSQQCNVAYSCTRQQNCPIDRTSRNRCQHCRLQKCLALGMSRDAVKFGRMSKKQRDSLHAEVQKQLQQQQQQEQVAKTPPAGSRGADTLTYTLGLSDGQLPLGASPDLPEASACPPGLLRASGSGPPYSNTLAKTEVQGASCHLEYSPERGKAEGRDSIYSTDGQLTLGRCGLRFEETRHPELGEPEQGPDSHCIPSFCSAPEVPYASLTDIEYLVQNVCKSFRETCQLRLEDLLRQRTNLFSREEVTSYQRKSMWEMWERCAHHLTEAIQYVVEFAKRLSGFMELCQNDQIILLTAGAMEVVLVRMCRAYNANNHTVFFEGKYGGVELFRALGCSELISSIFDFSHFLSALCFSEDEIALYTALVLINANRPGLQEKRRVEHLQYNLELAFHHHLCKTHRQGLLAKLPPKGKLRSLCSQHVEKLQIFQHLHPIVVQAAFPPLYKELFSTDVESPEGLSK
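Drosophila Schneider cells stably carrying a metallothionein-driven Gal4 DBD–ROR gamma fusion and a UAS-Photinus luciferase reporter were exposed to compound for 1 hr, then induced with copper sulfate (700 uM final) for 20 hr at ambient temperature before luminescence reading.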
ELG1 DNA repair: qHTS screen for small molecules that inhibit ELG1-dependent DNA repair in human embryonic kidney (HEK293T) cells expressing luciferase-tagged ELG1; Potency, µM (top dose mostly 46.1 µM), usual class: inhibitors; AID 504467, 2011; HEK293T ELG1-luciferase reporter, luminescence, 16 h; DNA damage induced by 5-fluorouridine; actives 2.3% (n = 330,000); further: nearly all actives have a fitted effect of over 55% in size
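DMSO vehicle served as the neutral condition. Each well held 2,000 cells given 5-fluorouridine plus compound; after 16 hr at 37 °C/5% CO2, ONE-Glo was added and luciferase measured 30 min later.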
VP16 counter: VP16 counterscreen qHTS for inhibitors of ROR gamma transcriptional activity | Potency, µM (highest dose often 53.6 µM), hits mostly inhibitors | actives 3.5% (n = 310,000) | Drosophila S2 Gal4-VP16 UAS-luciferase, luminescence, 20 h | AID 2546, 2010;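 further: Gal4-VP16 expression switched on by copper sulfate through the metallothionein promoter; nearly all actives have a fitted effect of over 50% in size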
FBPA coupling cs: qHTS Assay for Inhibitors of Fructose-1,6-bisphosphate Aldolase from Giardia Lamblia: Coupling assay counterscreen. activity change, negative = inhibition, % at 58.2 µM, hits read low. actives 0.67% (n = 290,000). coupling enzyme system counterscreen, AmpLite Red fluorescence; in the data active means activity change below about -30%
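Final compound at 57.5 uM, incubated 10 min at RT with coupling enzyme reagent (glyceraldehyde-3-phosphate), then 20 min with substrate and AmpLite Red detection. Fluorescence read at 525/598 nm; tests interference with the coupling assay, not aldolase inhibition.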
A number is an active result; [ ] = remark or other dose. Most compounds without a hit are left out; they make up all but 8% or so of the library. Unless noted, the call rests on the fitted dose curve; in most records, active means well fitted curve in the direction sought with a large enough effect; inconclusive means small, poorly fitted or top-dose-only effect, or another doubt; inactive means no such curve, though single readings can be large; an effect the other way counts as inactive or inconclusive.

Results for O=C(CN1C(=O)c2ccccc2S1(=O)=O)NCCSCc1cccc(Cl)c1 ?
TSHR antagonist: -96; RORg inh: inactive; ELG1 DNA repair: inactive; VP16 counter: inactive; FBPA coupling cs: inactive

What do the screens show for `CC(C)(C)c1nc(SCC(=O)c2ccccc2)c2ccccc2n1`?
TSHR antagonist: inactive; RORg inh: 20µM; ELG1 DNA repair: inactive; VP16 counter: inconclusive; FBPA coupling cs: inactive

What do the screens show for `O=C(N/N=C(\c1ccccc1)c1cccnc1)c1cccc(F)c1`?
TSHR antagonist: inactive; RORg inh: 0.126µM; ELG1 DNA repair: inconclusive; FBPA coupling cs: inactive

What do the screens show for `COc1ccc(NC(=S)N(Cc2ccc(N(C)C)cc2)Cc2ccco2)cc1`?
TSHR antagonist: inactive; RORg inh: 13µM; ELG1 DNA repair: inconclusive; VP16 counter: 20µM; FBPA coupling cs: inactive

How did Cc1ccccc1C(=O)NC1CCN(C(=O)NC2CCCCC2)CC1 do in these assays?
TSHR antagonist: inactive; RORg inh: inactive; ELG1 DNA repair: inactive; VP16 counter: inactive; FBPA coupling cs: inactive

What do the screens show for `O=C(O)c1cc(Cl)cc(Cl)c1`?
RORg inh: inactive; VP16 counter: inactive

How did CN(C)c1nc(=S)nc(NCc2ccccc2)[nH]1 do in these assays?
TSHR antagonist: -85; RORg inh: inactive; ELG1 DNA repair: inactive; VP16 counter: inactive[10 µM]; FBPA coupling cs: inactive

How did COc1cc(CNC(=O)C2CC2)ccc1OCc1ccccc1 do in these assays?
TSHR antagonist: inactive; RORg inh: 31.6µM; ELG1 DNA repair: inconclusive; VP16 counter: inactive; FBPA coupling cs: inactive

Results for CC(C)C(=O)c1cc2c(cc1NC(=O)c1ccccc1)OCCO2 ?
TSHR antagonist: inactive; RORg inh: inactive; ELG1 DNA repair: inactive; VP16 counter: inactive; FBPA coupling cs: inactive

Results for CC(C)(C)/C(COc1ccccc1[N+](=O)[O-])=N/O ?
TSHR antagonist: inactive; RORg inh: inconclusive; ELG1 DNA repair: inactive; VP16 counter: inactive; FBPA coupling cs: inactive

How did Cc1ccc(-c2csc3nc[nH]c(=S)c23)cc1C do in these assays?
TSHR antagonist: inactive; RORg inh: 0.45µM; ELG1 DNA repair: inactive; VP16 counter: inconclusive; FBPA coupling cs: inactive

Results for COc1cccc(NC(=O)C(OC(=O)c2ccc([N+](=O)[O-])o2)c2ccccc2)c1 (stereo unspecified) ?
TSHR antagonist: inactive; RORg inh: 14.1µM; ELG1 DNA repair: inactive; VP16 counter: inactive; FBPA coupling cs: inactive

Results for CC(C)CNC(=S)NC(=O)c1ccc(Cl)cc1Cl ?
TSHR antagonist: inactive; RORg inh: 7.1µM; ELG1 DNA repair: inconclusive; VP16 counter: 5.6µM; FBPA coupling cs: inactive

How did Cc1ccc(S(=O)(=O)N2CCOCC2)cc1C(=O)NC(=S)N1CC(C)OC(C)C1 (stereo unspecified) do in these assays?
TSHR antagonist: inactive; RORg inh: 4.47µM; ELG1 DNA repair: inactive; VP16 counter: 15.8µM; FBPA coupling cs: inactive

How did CCCc1nc2ccccc2c(C(=O)OCC(=O)Nc2ccc(S(=O)(=O)N3CCOCC3)cc2)c1CC do in these assays?
TSHR antagonist: inactive; RORg inh: inconclusive; ELG1 DNA repair: 20.6µM; VP16 counter: inactive; FBPA coupling cs: inactive

What do the screens show for `CCOc1ccc(NC(=O)CN(C)C(=O)c2cc3c(s2)CCCCC3)cc1OCC`?
TSHR antagonist: inactive; ELG1 DNA repair: inactive

What do the screens show for `CC(C)C[C@@H](CC(=O)N[C@@H](CCCN)CC(=O)N[C@@H]1CCCC[C@H]1C(=O)N[C@H](CC(=O)N[C@@H](CCC(=O)O)CC(=O)O)Cc1c[nH]c2ccccc12)NC(=O)[C@@H]1CCCC[C@H]1N`?
RORg inh: inactive; VP16 counter: inactive; FBPA coupling cs: inactive

How did CCOC(=O)N1CCN(S(=O)(=O)c2ccc(C(=O)Nc3nnc(CC)o3)cc2)CC1 do in these assays?
TSHR antagonist: inactive; RORg inh: inconclusive; ELG1 DNA repair: inactive; VP16 counter: inconclusive; FBPA coupling cs: inactive
